mHTT CaM bind – disrupts binding of mutant huntingtin to calmodulin; inhibition, % at 15 µM; P42858; AID 1671202; AlphaScreen His-mHTT/GST-CaM binding, luminescence; 190,000 compounds, 3.6% hits;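 further: 0% = both proteins with DMSO and 100% = one protein alone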
Pf apPOL inh – Pf-apPOL DNA polymerase inhibition | Recombinant Pf-apPOL, molecular beacon fluorescence, 1.5 h | inhibition, % at 10 µM | 210,000 compounds, 0.25% hits
Numbers without * were called inactive; i = inactive; nt = not tested or not shown; + = active, no number; ! = a repeat was not active. The sample as a whole holds a higher share of hits than the screen did. No stated cut-off is given here; in the data, active means inhibition above about 50%; inactive means the rest.

SMILES	mHTT CaM bind	Pf apPOL inh
COc1ccc(CN2CCc3nc(N4CCN(c5ccccn5)CC4)ncc3C2)c(OC)c1	36.7	-0.2
O=Cc1cn[nH]c1-c1ccccc1	-5.6	-4.1
Cn1nc(C(=O)NCc2ccccc2)c2c1CCN(C(=O)c1ccc(C#N)cc1)C2	20.6	-2.2
COc1cccc(CN2CCc3c(cc(C(=O)Nc4cc(C)ccc4OC)n3C)C2)c1	85.8*	-5.4
O=C(NCCc1ccccc1)c1ccc(Cn2nnc3ccsc3c2=O)cc1	6.0	1.4
CC(C)(C)CC(=O)N1CCC(CCOc2cccc(F)c2)CC1	-19.5	-5.0
COc1cccc(C2CC(c3ccccc3Cl)Nc3nc(N)nn32)c1 (centres undefined)	29.7	-2.8
CC(=O)N1CCc2cc(Br)cc(S(=O)(=O)Nc3cc(F)ccc3F)c21	7.0	10.8
Cc1sc(-c2ccn[nH]2)cc1NC(=O)C1CCCCC1	-3.6	-3.3
COc1cccc2c1NC(c1ccc(Br)cc1)C1CC=CC21 (centres undefined)	58.0*	5.3
Cc1ccc(C)n1-c1cc([N+](=O)[O-])ccc1N1CCN(C(=O)c2ccccc2)CC1	nt	3.2
CC(=O)NCc1csc(C2CCCN(S(=O)(=O)c3ccc4c(c3)OCCO4)C2)n1 (centres undefined)	7.0	-2.9
Cc1onc(-c2ccccc2)c1C1=N/C(=C\c2ccccc2)C(=O)O1	-1.0	0.5
CCCC(=O)NCCCc1nc2ccccc2n1Cc1ccccc1F	3.0	4.5
CS(=O)(=O)N(CC(=O)NCc1cccnc1)c1cccc(Cl)c1Cl	-2.1	-3.1
O=C1NC(=S)N/C1=C/c1ccc(-c2ccc3c(c2)C(=O)NC3=O)o1	54.9*	nt
CN(C)c1ccc(NC(=O)CCN2CCN(C3c4ccccc4-c4ccccc43)CC2)cc1	93.0*	-4.6
Cc1ccc(C2CC(c3ccc(Cl)cc3)n3nnnc3N2)cc1 (centres undefined)	54.0*	3.5
N#CC1=C(N)OC2=C(C(=O)CC(c3ccccc3)C2)C1C1CCCCC1 (centres undefined)	59.6*!	50.6*!
Cc1ccc(C)c(S(=O)(=O)Nc2ccc3oc(=O)sc3c2)c1	24.0	72.6*
CCOC(=O)c1cnn(-c2ccccc2)c1C	nt	-3.0
COCCCNC(=O)c1ccnc(N2CCNC(c3ccccc3)C2)c1 (centres undefined)	-4.8	3.6
COc1ccc(NC(=O)[C@@H]2CC=C[C@@H]3CCN(Cc4ccc(Cl)c(Cl)c4)C(=O)[C@@H]32)cc1	96.2*	-6.4
Cc1cccc(C)c1NC(=O)CSC1=C(C#N)C(c2ccccc2F)CC(=O)N1 (centres undefined)	0.0	-0.1
Cc1ccc(S(=O)(=O)N2CCN(c3ccc(Nc4cccnc4)nn3)CC2)c(C)c1	20.3	-2.6
SMILES	mHTT CaM bind	Pf apPOL inh
Nc1nc2c(nc(N=Nc3c(O)[nH]c4ccccc34)n2C2OC(CO)C(O)C2O)c(=O)[nH]1 (centres undefined)	63.3*	nt
COc1ccc(C(Nc2ccccn2)c2ccc3cccnc3c2O)cc1OC (centres undefined)	100.0*	-3.9
Oc1ccc(C2Oc3ccccc3C3CC(c4cccs4)=NN32)c(O)c1 (centres undefined)	64.0*	9.1
O=S(=O)(c1ccc(F)cc1)N1CCCc2ccccc21	-37.9	3.8
CC(=O)c1ccc(NC(=O)CN2CCN(c3ncnc4c3nnn4C)CC2)cc1	-8.6	-6.7
CCOc1ccc(CN2CCc3nc(Nc4ccc(OC)cc4)ncc3C2)cc1	6.7	-6.4
O=C(Cn1c(NCCO)nc2ccccc21)c1ccc(Cl)c(Cl)c1	21.0	-0.6
O=C(CN1C(=O)C(c2ccccc2)=NC12CCCCC2)Nc1ccccc1	9.1	-1.2
O=C(COc1ccc(F)cc1F)Nc1cccc(-c2ccc(N3CCOCC3)nn2)c1	-1.5	-1.3
Cc1nc2ccc3nc(NC(=O)c4snnc4C)sc3c2s1	-22.7	2.8
CN(C)c1cccc(C(=O)N2CCC(CCOc3cccc(F)c3)CC2)c1	83.8*	-2.2
COc1ccc(NC(=O)CN2C(=O)C(c3ccc(C)cc3)=NC23CCCCC3)cc1	-0.6	-8.6
CCn1cc(/C=C2\C(=O)NC(=O)N(c3ccc(Br)cc3)C2=O)c2ccccc21	11.0	-4.7
CCN1C(=O)NC(=O)/C(=C/c2cn(CCOc3ccccc3C)c3ccccc23)C1=O	61.0*	-2.8
CN(C)CC(O)Cn1c2ccccc2c2ccccc21 (centres undefined)	0.6	-9.9
Cc1nnc(-c2cc3ccccc3n2Cc2ccccc2Cl)o1	-12.1	-2.6
O=C(NCc1cccc(Cl)c1)c1cc2n(n1)CCCN(Cc1ccc(Cl)cc1)C2=O	64.2*	12.4
S=C(CC(=S)N1CCOCC1)N1CCOCC1	-2.0	nt
Cc1nc2nc(SCC(=O)NCc3ccccc3)nn2c(C)c1Cc1ccccc1	31.0	-12.6
O=C(O)c1ccc(-c2nc3ccc(-c4ccc5nc(-c6ccc(C(=O)O)cc6)[nH]c5c4)cc3[nH]2)cc1	nt	85.7*
CCN(Cc1ccncc1)C(=O)c1ccc(-c2cccc(Cl)c2)s1	74.6*	-4.5
COc1ccc(C)cc1NC(=O)C1c2ccccc2C(=O)N2CCc3ccccc3C12 (centres undefined)	42.0	11.1
CCOc1ccc(C(=O)Nc2ccc(Nc3ccc(-n4cccn4)nn3)cc2)cc1OCC	88.0*	-7.4
Cc1ccc(S(=O)(=O)NC2CCCCC2)cc1[N+](=O)[O-]	-0.3	-1.5
COc1ccc(C2CC(c3ccc(C)cc3C)=NN2C(=O)CN2CCOCC2)cc1 (centres undefined)	62.6*	-5.5
SMILES	mHTT CaM bind	Pf apPOL inh
O=C(Nc1ccccc1I)c1cccs1	-10.2	0.4
Cc1cccc2[nH]c(-c3ccc(NC(=O)c4ccc(N)cc4)cc3)nc12	21.0	-2.4
Cc1ccnc(N2CCC(C(=O)NCCCN3CCC(N4CCCCC4)CC3)CC2)n1	1.6	2.0
NC(=O)c1oc2ccccc2c1NC(=O)C1CCCN1S(=O)(=O)c1ccc(F)cc1 (centres undefined)	66.9*	-6.5
CN(CC(=O)N1CCCC1)S(=O)(=O)c1ccc(Br)cc1	-0.3	-3.7
O=C(Nc1cnc(-c2cccnc2)nc1)C1CCC1	2.1	-3.0
O=C(CCCC(=O)NCCC1=CCCCC1)NCCC1=CCCCC1	-7.0	nt
O=C(COc1ccccc1)N1CCC(OCc2nc(C3CC3)no2)CC1	-2.3	-4.8
Cc1cccc(NC(=O)Cn2ccc3c(=O)[nH]ccc32)c1C	12.9	53.5*
CC1=CC(=O)C(C(C)C)=C/C1=N\OC(=O)c1cccs1	+	6.6
COc1cc(/C=C2/C(=O)N(c3ccccc3)N=C2C)c([N+](=O)[O-])cc1OC	0.0	-5.2
COc1ccc(N2C(=O)C3CCCN3C2c2ccc(Cl)cc2)cc1Cl (centres undefined)	2.4	-2.7
Cn1c(C(=O)Nc2ccc3c(c2)OCO3)cc2c1CCN(Cc1cccc(F)c1)C2	52.5*	-0.3
O=C(Nc1cccc2ccccc12)C1CCN(S(=O)(=O)c2ccc(Cl)s2)CC1	-4.2	-3.5
O=C1Nc2ccccc2/C1=N\N1C(=O)C2C=CC=CC2C1=O (centres undefined)	i	nt
O=C(CSc1cccs1)NC1=NN(c2ccccc2)C(=O)C1	81.9*	-2.2
CN1CCCn2cc(S(=O)(=O)Nc3cc(F)cc(F)c3)cc2C1=O	3.0	-1.5
Cc1cc(C)c(C#N)c(SC/C=C/c2ccccc2)n1	-140.0	3.8
Cc1[nH]n(-c2ccccc2)c(=O)c1C=Nc1cc(Br)ccc1O	89.0*	0.9
O=C(/C=C1\Sc2ccccc2N(Cc2ccc(F)cc2)C1=O)NC1CCCC1	-3.0	2.9

Screening data from PubChem BioAssay.
